CBX7 AlphaScr = CBX7 inhibition, primary AlphaScreen; O95931; AlphaScreen His6-CBX7 / biotin-H3K27me3 peptide binding; stronger effect = lower value; normalised signal (fraction of DMSO) (test concentration not listed); 66,000 tested, 1.1% active; in the data active = normalised signal below about 0.5
Target sequence (O95931 whole entry, looked up): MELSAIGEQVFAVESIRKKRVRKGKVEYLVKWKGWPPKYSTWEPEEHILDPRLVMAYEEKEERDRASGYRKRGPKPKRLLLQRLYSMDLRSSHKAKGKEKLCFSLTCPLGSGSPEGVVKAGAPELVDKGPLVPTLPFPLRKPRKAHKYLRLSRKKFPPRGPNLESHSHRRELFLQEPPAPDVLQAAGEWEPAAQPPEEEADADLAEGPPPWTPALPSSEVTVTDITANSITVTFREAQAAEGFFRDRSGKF
Each line names hits and unclear results; the compound was inactive in the other large screens; ! = not confirmed by another sample. This is one part of a sample in which hits are shown more often than they occur.

CCN(CC)C(=O)CN1C(=O)CSc2ccc(S(=O)(=O)N(CC)CC)cc21	none
CCOc1ccc(C(=O)Nc2nc3ccccc3s2)cc1	none
O=C(Nc1nc2c(s1)CCc1ccccc1-2)c1ccccc1Oc1ccccc1	none
CCOc1ccc(-c2nc3c(C(=O)OC)c[nH]n3c2NC2CCCCC2)cc1OC	none
CC(C)(O)C#Cc1ccc(C(=O)N2CCN(c3ccc(Cl)c(Cl)c3)CC2)cc1	none
Cc1ccn2c(NC3CCCCC3)c(-c3cccnc3)nc2c1	none
CCOC(=O)c1[nH]cnc1C(=O)Nc1ccccn1	CBX7 AlphaScr 0.194
Oc1ccccc1-c1nc(-c2ccc(F)cc2)c(-c2ccc(F)cc2)[nH]1	none
O=C(Nc1nc(-c2ccc(-c3ccccc3)cc2)cs1)c1cc2ccccc2oc1=O	none
Cc1ccc(-n2cc(-c3ccc4c(c3)OCO4)nc2SCC(=O)Nc2cc(C)cc(C)c2)cc1	CBX7 AlphaScr 0.49
CCOc1ccc(CNc2ccc3c(c2)ncn3C)cc1	none
CC(=O)Nc1ccc(Nc2nc(-c3sc(C)nc3C)cs2)cc1	none
Cc1ccc(NC(=O)CCCN2C(=O)c3cccnc3C2=O)cc1F	none
CC(C)(C)NCC(=O)Nc1c2c(nc3c1CCC3)CCCC2	none
COc1ccc(Nc2nc(-c3cccs3)cs2)cc1	none
CCc1cc(-c2n[nH]c(C)c2-c2ccc3c(c2)OCCO3)c(O)cc1O	none
O=C(Nc1cccc(Cl)c1)c1cc2nc(-c3ccc(F)cc3)cc(C(F)(F)F)n2n1	none
O=C(NCc1ccccn1)C(=O)Nc1ccc2c(c1)OCO2	none
Oc1ccccc1-c1nc(-c2ccccc2)c(-c2ccc(F)cc2)[nH]1	none
Fc1ccc(-c2[nH]c(-c3c[nH]c4ccc(Br)cc34)nc2-c2ccccc2)cc1	CBX7 AlphaScr 0.46
CN(CCNS(=O)(=O)c1ccc2c(c1)CCN2C(=O)C1CCC1)Cc1ccccc1	none
COc1ccc(/C=C/c2nc3ccccc3c(=O)n2-c2ccc(OC)c(Cl)c2)cc1O	none
O=C(NCCCn1ccnc1)c1ccc(C#Cc2ccccc2)cc1	CBX7 AlphaScr 0.11
c1csc(-c2nc3ccccc3n2CCC2CCCCC2)c1	none
CCCc1cc(-c2[nH]ncc2-c2ccc3c(c2)OCCO3)c(O)cc1OC	CBX7 AlphaScr 0.29
CC1CCCC(NC(=O)CN2C(=O)CSc3ccccc32)C1C (stereo not given)	none
CC1CCC(NC(=O)C2c3cccn3CC(=O)N2CC2CCCO2)CC1 (stereo not given)	none
COCc1nnc(NC(=O)c2ccc(S(=O)(=O)N(C)C)cc2)o1	none
Cc1nc(C)c(-c2csc(Nc3ccc(N(C)C)cc3)n2)s1	CBX7 AlphaScr 0.054
Cc1ccccc1Nc1nc(-c2sc(N)nc2C)cs1	none
O=C1c2[nH]nc(-c3ccccc3)c2C(c2ccccc2)N1c1ccccc1 (stereo not given)	none
Cc1ccc2cc(NC(=O)c3ccccc3F)ccc2n1	none
NC(=O)C1CCN(C(=O)c2n[nH]c(=O)c3ccccc23)CC1	none
Brc1ccc(-c2csc(Nc3ccc4c(c3)OCO4)n2)cc1	CBX7 AlphaScr 0.35!
COc1ccc(C(O)C(Nc2ccccc2)c2nc3ccccc3n2C)cc1 (stereo not given)	none
CCn1cc(C(=O)N(C)c2cc(Cl)ccc2C)c2cc(OC)c(OC)cc2c1=O	none
CCOc1ccc(NS(=O)(=O)c2ccc3c(c2)NC(=O)CC(=O)N3)cc1	none
CCCCCC1CCC(c2ccc(-c3nc(-c4ccncc4)no3)cc2)CC1 (stereo not given)	none
O=C(Cc1cccc2ccccc12)Nc1ncc(Cc2ccc(Cl)c(Cl)c2)s1	none
COC(=O)c1c[nH]n2c(=O)c(Cc3ccc(C)cc3)c(C)nc12	none
CC(C)c1ccc(C2c3c(-c4ccccc4)n[nH]c3C(=O)N2c2ccccc2)cc1 (stereo not given)	none
CC(N)C(=O)N1CCN(c2nc(-c3ccccc3)c3cc([N+](=O)[O-])ccc3n2)CC1 (stereo not given)	none
Cc1cc(Cl)ccc1OCCCC(=O)N1c2ccc(F)cc2CCC1C (stereo not given)	none
CCCCOc1ccc(-c2nc3c(C(=O)OC)c[nH]n3c2NC2CCCCC2)cc1	CBX7 AlphaScr 0.19
Cc1ccc(-n2ncc3c(=O)n(-c4ccc(C)c(F)c4)c(C)nc32)cc1C	none
O=C(O)c1ccc(-c2nc(-c3ccc(C(=O)c4ccc(F)cc4)cc3)c(-c3ccc(F)cc3)[nH]2)cc1	none
Cc1ccc(-c2ccc(=O)n(CC(=O)NCc3ccc4c(c3)OCO4)n2)cc1	none
COc1ccc(C)cc1NC(=O)c1ccc(CNc2c(N3CCC(C)CC3)c(=O)c2=O)cc1	none
CCOc1ccc(Nc2nc(-c3sc(NC(=O)c4ccccc4)nc3C)cs2)cc1	CBX7 AlphaScr 0.42
Cc1nc(N)sc1-c1csc(Nc2ccc(Cl)cc2)n1	CBX7 AlphaScr 0.38
Cc1ccc(NC2=NS(=O)(=O)c3ccccc32)cc1Cl	none
Cc1c(Cl)cccc1NC(=O)C1CCN(c2nnc(-n3cccc3)s2)CC1	none
Cc1ccc(C)c(N2CCN(C(=O)CC3Sc4ccccc4NC3=O)CC2)c1 (stereo not given)	CBX7 AlphaScr 0.5
COc1ccc(CNc2sc3c(c2C(=O)Nc2ccc(OC)cc2OC)CCC3)cc1	none
COc1ccc(S(=O)(=O)N2CCCCC2c2cccnc2)cc1 (stereo not given)	none
CCCN1CCN(C(=O)C2CCCN(C(=O)c3cnn(-c4ccccc4)c3-n3cccc3)C2)CC1 (stereo not given)	none
Cc1ccc(NC(=O)CCc2c(C)nc3nc(C)nn3c2C)c(C)c1	none
CCc1ccc(C(=O)CC2(O)C(=O)N(Cc3ccc(Cl)cc3)c3ccccc32)cc1 (stereo not given)	CBX7 AlphaScr 0.42
Cc1ccc(NC(=O)Cn2cnc3sc(C(=O)N4CCCCCC4)c(C)c3c2=O)cc1Cl	none
Cc1ccc2nc(-c3c[nH]c4ccccc34)c(Nc3ccc4c(c3)OCO4)n2c1	none
Cc1ccc(Nc2nc(-c3sc(N)nc3C)cs2)cc1	CBX7 AlphaScr 0.38
CCCCNC(=O)CCC(=O)Nc1ccc2nc(N3CC(C)CC(C)C3)cc(C)c2c1 (stereo not given)	none
Cc1ccc(-c2noc(CN3CCC(C)CC3)n2)cc1	none
Cc1ccc2nc(-c3ccccc3)c(Nc3ccc4c(c3)OCCO4)n2c1	none
CC(C)(C)n1cnc2cc(NCc3ccncc3)ccc21	none
O=C(CC(C(=O)N1CCc2ccccc21)n1ccnc1)NC(c1ccccc1)c1ccccc1 (stereo not given)	CBX7 AlphaScr 0.451
CCOc1ccc(NCc2nc3ccccc3n2CCOc2ccccc2)cc1	CBX7 AlphaScr 0.18
COc1c(Cl)ccc(Cl)c1C(=O)Nc1cc(C)ccc1C	none
Cc1ccc(-c2csc(Nc3ccc(F)cc3)n2)cc1	none
O=C(CN1C(=O)c2ccccc2C1=O)Nc1ccccc1-c1nc2ccccc2[nH]1	none
Cc1n[nH]c(C)c1CCCCOc1ccc(C(C)(C)C)cc1	none
COc1ccc(Nc2nc(-c3ccc(Br)cc3)cs2)cc1	none
Cc1cc(NC(=O)CSc2nnc(CNC(=O)COc3ccc(Cl)cc3)o2)no1	CBX7 AlphaScr 0.21
CCOC(=O)c1ccc(NC(=O)COc2ccc(OC)cc2)cc1	none
CCOc1ccc(NCc2nc3ccccc3n2CCOc2ccc(C)cc2)cc1	none
Cc1ccc2nc(-c3ccccn3)c(Nc3ccc(C(C)C)cc3)n2c1	none
COc1ccc(N(C)C(=O)Cn2nc(Cc3ccncc3)c3ccccc3c2=O)c(OC)c1	none
Cc1cc(NC(=O)CNC2CCCCC2)c2ccccc2n1	none
